According to PubChem BioAssay:
The source made the active and inactive calls.

How the values were obtained:
[1] = system: Plasmodium falciparum Sir2 (PF13_0152, Sir2A); test: Plasmodium falciparum Sir2A binding compounds – biochemical, small-molecule microarray, 635 nm fluorescence, primary screen (AID 1098); conditions: fluorescence 635 nm, higher = more signal;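 also: score merges spot fluorescence intensity with its signal-to-noise ratio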
[2] = probe aDKK1 binding to arrayed compounds – biochemical, biotinylated probe, 635/667 nm fluorescence, primary screen (AID 1099); conditions: small-molecule microarray, higher = more signal;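 also: score merges 667nm spot fluorescence with signal to noise across triplicate slides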
[3] = probe aCHRDL2 binding to arrayed compounds – biochemical, biotinylated probe, 635/667 nm fluorescence, primary screen (AID 1100); conditions: small-molecule microarray, higher = more signal
[4] = change in splice reporter luminescence, either direction, cell-based, HEK293, spliceosome inhibition project, primary screen (AID 1101); conditions: HEK293 splicing luciferase reporter, 24 h, higher = more signal, called active from +8 up or from −8 down;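 also: HEK293 cells carrying a splicing-competent luciferase reporter gene; test concentration not given here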
[5] = biological target: Fibroblast growth factor 10 (Homo sapiens) (UniProt O15520); test: compounds binding fibroblast growth factor 10 – biochemical, small-molecule microarray, 635 nm fluorescence, primary screen (AID 1102); conditions: FGF10 binding, fluorescence 635 nm, higher = more signal
[6] = system: glycogen synthase kinase-3 (GSK3A per assay name; protocol says GSK3B); test: compounds binding glycogen synthase kinase-3 – biochemical, small-molecule microarray, 635 nm fluorescence, GSK3A, primary screen (AID 1103); conditions: fluorescence 635 nm, higher = more signal; also: the record names both GSK3A and GSK3B
[7] = biological target: Epidermal growth factor receptor (Homo sapiens) (UniProt P00533); test: compounds binding epidermal growth factor receptor – biochemical, small-molecule microarray, 635 nm fluorescence, primary screen (AID 1104); conditions: EGFR binding, higher = more signal;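 also: score merges 667 nm emission intensity with spot signal to noise over triplicate slides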
[8] = biological target: Follistatin-related protein 3 (Homo sapiens) (UniProt O95633); test: compounds binding follistatin-related protein 3 – biochemical, small-molecule microarray, 635 nm fluorescence, primary screen (AID 1105); conditions: FSTL3 binding, higher = more signal;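 also: score merges emission near 667 nm and signal to noise per printed spot across three slides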
[9] = biological target: Dickkopf-related protein 1 (Homo sapiens) (UniProt O94907); test: small molecules binding DKK1 protein – biochemical, small-molecule microarray, 635 nm fluorescence scan, primary screen (AID 1106); conditions: higher = more signal;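 also: score merges emission near 667 nm with signal to noise over three replicate slides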
[10] = system: Inhibin beta A chain (activin A); test: small molecules binding activin A – biochemical, small-molecule microarray, 635 nm fluorescence scan, primary screen (AID 1107); conditions: INHBA, higher = more signal;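 also: mouse activin A protein probed at 4.33 µg/mL on printed slides; score merges bound-protein fluorescence near 667 nm with spot signal-to-noise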
[11] = system: Human papillomavirus type 1a protein E7 (residues 44-93); test: small molecules binding HPV E7 44-93 – biochemical, small-molecule microarray, residues 44-93, 635 nm fluorescence, primary screen (AID 1108); conditions: fluorescence 635 nm, higher = more signal;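 also: E7 fragment applied at 1 µg/mL in TBST for 1 h at 4 C; score combines spot fluorescence with its signal to noise ratio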
[12] = hepatitis C replication reporter changes, two-sided – Huh7 cells, luciferase reporter, HCV replication inhibitor project, primary screen (AID 1109); conditions: Huh7 HCV replicon luciferase reporter, 48 h; higher = more signal;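 also: huh7 hepatoma cells harbouring a luciferase neomycin HCV replicon reporter; luciferase luminescence as measure of HCV replicon replication; test concentration not given here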
[13] = biological target: Left-right determination factor 2 (Homo sapiens) (UniProt O00292); test: small molecules binding LEFTY2 protein – biochemical, small-molecule microarray, 635 nm fluorescence scan, primary screen (AID 1110); conditions: higher = more signal
[14] = biological target: Calmodulin-1 (Homo sapiens) (UniProt P0DP23); test: small molecules binding calmodulin-1 with EGTA – biochemical, small-molecule microarray, Cy5-labelled CALM1, profiling panel (AID 1111); conditions: Cy5-CALM1 binding fluorescence, higher = more signal;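 also: labelled calmodulin applied in Tris saline Tween buffer holding calcium plus EGTA and DTT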
[15] = biological target: Calmodulin-1 (Homo sapiens) (UniProt P0DP23); test: small molecules binding Ca-loaded calmodulin-1 – biochemical, small-molecule microarray, Cy5-labelled CALM1, plus calcium, artefact control for SMM control-protein annotation, profiling panel (AID 1112); conditions: Cy5-CALM1 binding fluorescence, higher = more signal;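 also: score merges spot fluorescence with signal to noise from triplicate slides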
[16] = probe aWnt5a binding to arrayed compounds – biochemical, biotinylated probe, 635/667 nm fluorescence, primary screen (AID 1113); conditions: small-molecule microarray, higher = more signal;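 also: score merges 667 nm fluorescence intensity with signal-to-noise per printed feature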
[17] = probe aShh binding to arrayed compounds – biochemical, biotinylated probe, 635/667 nm fluorescence, primary screen (AID 1114); conditions: small-molecule microarray, higher = more signal;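 also: probe is biotin-labelled aShh protein from a stem cell growth factor screen; measures binding of labelled protein to compounds printed on the slide; score merges feature fluorescence at 667 nm with signal-to-noise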
[18] = probe aNog binding to arrayed compounds – biochemical, biotinylated probe, 635/667 nm fluorescence, primary screen (AID 1115); conditions: small-molecule microarray, higher = more signal;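 also: probe is biotinylated aNog protein used at 0.15 µg/mL for 1 h at 4 C; z-score combines 667 nm fluorescence of each spot with its signal to noise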
[19] = biological target: Torsin-1A-interacting protein 1 (Homo sapiens) (UniProt Q5JTV8); test: compound microarray binding of lysate hLAP1 – cell lysate, small-molecule microarray, COS7 lysate, 635/667 nm fluorescence, primary screen (AID 1116); conditions: 635 nm fluorescence, higher = more signal
[20] = biological target: Alpha-bungarotoxin (Bungarus multicinctus) (UniProt P60615); test: compounds binding labelled alpha-BTX control protein – biochemical, small-molecule microarray, Alexa647 label, 635/667 nm fluorescence, artefact control for SMM control protein annotation, profiling panel (AID 1117); conditions: alpha-BTX-A647 binding fluorescence, higher = more signal
Chain of Alpha-bungarotoxin (Bungarus multicinctus) (P60615 whole entry, looked up): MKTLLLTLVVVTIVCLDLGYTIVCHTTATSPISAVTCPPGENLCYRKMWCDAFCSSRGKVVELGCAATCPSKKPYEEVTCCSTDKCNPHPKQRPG

Chain of Fibroblast growth factor 10 (Homo sapiens) (O15520 whole entry, looked up): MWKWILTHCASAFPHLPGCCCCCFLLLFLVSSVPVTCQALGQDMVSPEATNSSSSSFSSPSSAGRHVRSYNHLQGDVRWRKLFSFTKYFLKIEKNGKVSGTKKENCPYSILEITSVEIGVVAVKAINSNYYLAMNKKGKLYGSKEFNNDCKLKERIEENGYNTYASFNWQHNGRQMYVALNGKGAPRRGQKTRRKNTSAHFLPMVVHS
Chain of Epidermal growth factor receptor (Homo sapiens) (P00533 whole entry, looked up): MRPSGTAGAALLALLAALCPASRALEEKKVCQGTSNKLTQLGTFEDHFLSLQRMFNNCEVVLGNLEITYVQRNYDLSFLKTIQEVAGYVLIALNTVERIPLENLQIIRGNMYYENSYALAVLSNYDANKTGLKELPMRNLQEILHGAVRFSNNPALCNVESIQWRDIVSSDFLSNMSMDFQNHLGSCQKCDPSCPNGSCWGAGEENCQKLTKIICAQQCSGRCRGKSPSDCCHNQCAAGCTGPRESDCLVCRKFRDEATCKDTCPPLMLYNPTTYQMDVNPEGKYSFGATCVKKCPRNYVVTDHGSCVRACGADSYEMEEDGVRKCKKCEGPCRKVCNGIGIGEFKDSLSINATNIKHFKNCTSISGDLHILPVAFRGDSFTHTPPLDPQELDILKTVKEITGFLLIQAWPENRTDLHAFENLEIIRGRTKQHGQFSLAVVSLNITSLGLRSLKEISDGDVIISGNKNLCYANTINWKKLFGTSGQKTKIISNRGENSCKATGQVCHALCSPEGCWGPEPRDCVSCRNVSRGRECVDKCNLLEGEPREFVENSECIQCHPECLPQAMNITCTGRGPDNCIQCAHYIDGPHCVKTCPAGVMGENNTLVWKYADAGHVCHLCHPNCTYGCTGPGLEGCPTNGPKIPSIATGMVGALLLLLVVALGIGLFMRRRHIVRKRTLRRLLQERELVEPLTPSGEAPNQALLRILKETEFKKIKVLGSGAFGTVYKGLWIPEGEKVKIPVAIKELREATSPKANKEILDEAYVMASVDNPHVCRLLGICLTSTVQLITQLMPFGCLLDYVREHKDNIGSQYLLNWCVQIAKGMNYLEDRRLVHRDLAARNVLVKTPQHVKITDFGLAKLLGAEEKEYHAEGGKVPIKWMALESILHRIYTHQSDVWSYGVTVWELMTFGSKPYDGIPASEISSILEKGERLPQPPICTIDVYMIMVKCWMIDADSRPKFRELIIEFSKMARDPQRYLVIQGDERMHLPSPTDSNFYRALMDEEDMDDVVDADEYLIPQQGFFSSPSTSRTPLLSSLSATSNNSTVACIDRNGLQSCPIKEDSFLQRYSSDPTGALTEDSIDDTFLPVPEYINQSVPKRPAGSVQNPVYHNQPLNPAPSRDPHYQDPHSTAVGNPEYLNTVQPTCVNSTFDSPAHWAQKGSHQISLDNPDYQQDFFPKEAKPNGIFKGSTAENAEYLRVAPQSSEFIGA
Chain of Dickkopf-related protein 1 (Homo sapiens) (O94907 whole entry, looked up): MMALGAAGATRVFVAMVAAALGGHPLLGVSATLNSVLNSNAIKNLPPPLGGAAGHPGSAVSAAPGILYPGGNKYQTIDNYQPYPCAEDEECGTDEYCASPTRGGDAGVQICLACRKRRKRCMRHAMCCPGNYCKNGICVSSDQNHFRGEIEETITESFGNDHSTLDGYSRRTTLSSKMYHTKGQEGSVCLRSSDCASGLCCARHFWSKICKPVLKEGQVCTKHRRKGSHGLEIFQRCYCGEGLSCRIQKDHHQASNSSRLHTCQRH
Chain of Left-right determination factor 2 (Homo sapiens) (O00292 whole entry, looked up): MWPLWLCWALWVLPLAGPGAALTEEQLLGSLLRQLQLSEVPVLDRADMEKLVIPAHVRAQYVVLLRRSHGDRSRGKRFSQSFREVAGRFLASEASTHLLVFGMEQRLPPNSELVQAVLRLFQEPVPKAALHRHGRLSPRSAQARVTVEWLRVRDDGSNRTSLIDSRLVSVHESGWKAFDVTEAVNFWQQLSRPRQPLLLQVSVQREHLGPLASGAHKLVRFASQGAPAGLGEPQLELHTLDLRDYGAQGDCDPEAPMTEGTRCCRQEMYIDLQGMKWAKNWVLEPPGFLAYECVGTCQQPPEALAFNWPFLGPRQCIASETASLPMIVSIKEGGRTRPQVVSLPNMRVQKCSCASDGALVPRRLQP
Chain of Follistatin-related protein 3 (Homo sapiens) (O95633 whole entry, looked up): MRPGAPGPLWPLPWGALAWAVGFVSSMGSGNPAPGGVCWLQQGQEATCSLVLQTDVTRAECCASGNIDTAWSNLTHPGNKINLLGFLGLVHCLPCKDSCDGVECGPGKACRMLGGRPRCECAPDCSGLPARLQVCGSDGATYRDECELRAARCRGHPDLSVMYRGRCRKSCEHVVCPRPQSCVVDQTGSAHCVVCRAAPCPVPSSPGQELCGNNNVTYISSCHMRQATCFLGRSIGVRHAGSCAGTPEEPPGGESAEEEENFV
Chain of Torsin-1A-interacting protein 1 (Homo sapiens) (Q5JTV8 whole entry, looked up): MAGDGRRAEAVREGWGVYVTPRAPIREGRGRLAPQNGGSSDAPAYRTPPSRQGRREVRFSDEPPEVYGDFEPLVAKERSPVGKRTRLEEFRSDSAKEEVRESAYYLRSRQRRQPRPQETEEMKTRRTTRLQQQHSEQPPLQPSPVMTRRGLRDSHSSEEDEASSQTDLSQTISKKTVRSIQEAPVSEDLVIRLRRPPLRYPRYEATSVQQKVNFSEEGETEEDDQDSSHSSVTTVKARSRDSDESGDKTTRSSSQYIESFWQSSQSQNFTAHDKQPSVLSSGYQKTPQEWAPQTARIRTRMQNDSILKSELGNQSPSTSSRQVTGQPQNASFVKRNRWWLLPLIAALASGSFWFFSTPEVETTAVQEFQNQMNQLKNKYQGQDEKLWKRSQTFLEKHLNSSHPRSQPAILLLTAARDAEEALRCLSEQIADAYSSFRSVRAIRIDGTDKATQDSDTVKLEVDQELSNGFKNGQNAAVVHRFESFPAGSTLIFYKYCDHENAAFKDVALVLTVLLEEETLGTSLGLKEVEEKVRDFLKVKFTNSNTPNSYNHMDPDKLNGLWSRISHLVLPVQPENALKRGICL

Structure (SMILES)	composite z-score [1]	composite z-score [2]	composite z-score [3]	z-score [4]	composite z-score [5]	composite z-score [6]	composite z-score [7]	composite z-score [8]	composite z-score [9]	composite z-score [10]	composite z-score [11]	z-score [12]	composite z-score [13]	composite z-score [14]	composite z-score [15]	composite z-score [16]	composite z-score [17]	composite z-score [18]	composite z-score [19]	composite z-score [20]
C=C[C@H](OC)[C@@H](OC(=O)Nc1ccc(OC)cc1)c1ccc(O)c(F)c1	0.68	-0.446	0.3	-1.27 (inactive)	-0.0655	-0.499	-1.49	-1.19	-1.16	-0.25	0.625	-0.276	-0.644	-1.25	-1.39	-0.28	0.0952	-0.478	1.14	-1.56
C=C(C)[C@@H]1CC=C(C(O)C2C=CC3C(=O)N(C)C(=O)C3N2Nc2ccccc2)CC1 (stereo not given in full)	0.433	0.344	0.581	1.98 (inactive)	1.03	1.03	0.928	1.42	1.11	1.43	1.35	-0.626	0.658	-0.27	-0.74	0.0004	-0.142	-0.144	0.296	0.429
COC(=O)[C@H](Cc1ccccc1)N[C@@H](/C=C/C1CC1)[C@H](O)Cc1ccccc1	1.02	-0.157	0.442	0.488 (inactive)	-0.865	-0.637	-0.463	-0.862	-0.429	0.437	-0.431	-0.95	-0.517	0.125	-0.736	0.454	-0.309	-0.349	0.729	0.342
COCCOC(=O)N1C(=O)[C@@]2(c3cc(C#Cc4ccc(OC)cc4)ccc31)[C@H](c1ccc(OCCO)cc1)N1[C@H](c3ccccc3)[C@H](c3ccccc3)OC(=O)[C@H]1[C@@H]2C(=O)N1CCN(c2ncccn2)CC1	-0.0214	0.775	0.257	-0.449 (inactive)	0.703	1.28	0.667	1.27	1.28	-0.0857	0.819	-1.45	1.08	1.12	0.715	-0.0585	-0.26	0.0308	0.391	0.953
C=C[C@@H](COC(=O)OC(C)(C)C)N(Cc1ccc(OC)cc1)S(=O)(=O)c1ccc(Br)cc1	0.487	-0.189	0.166	0.255 (inactive)	0.541	0.632	0.691	1	0.513	0.841	1.28	-0.987	0.537	-0.042	-0.439	-0.0977	0.0121	-0.326	0.173	0.268
COc1cc2c(cc1OC)CN(C(=O)[C@@H]1[C@H]3C(=O)O[C@H](c4ccccc4)[C@H](c4ccccc4)N3[C@H](c3ccccc3OCCO)[C@@]13C(=O)Nc1ccc(C#CCCO)cc13)CC2	1.53	0.235	0.547	0.107 (inactive)	0.885	0.926	0.179	0.896	0.249	0.91	1.35	-2.36	0.268	1.16	0.104	-0.133	0.292	1.16	2.22	1.49
Cc1ccc(S[C@]2(C(=O)NC3CC3)CC(=O)N(Cc3ccccc3)[C@@H]2c2ccc(CO)cc2I)cc1	0.562	0.0491	0.717	-1.21 (inactive)	-0.794	-0.281	-1.34	-1.37	-1.59	0.5	0.477	-1.9	-1.2	-0.351	-0.149	-0.0221	-0.0794	0.503	-0.0172	-0.734
CC(C)C[C@@H]1NC(=O)[C@@H]2C[C@H](C(=O)O)[C@H](c3cccc(OCCO)c3)N2C1=O	0.881	-0.212	0.598	-0.358 (inactive)	-0.246	0.12	-0.242	0.152	-0.176	-0.513	-0.366	0.148	-0.312	0.26	0.758	-0.147	-0.199	-0.066	0.517	-0.937
CNS(=O)(=O)c1ccc(C)cc1	0.3	-0.0385	-0.446	-1.07 (inactive)	0.648	0.674	0.434	0.688	1.14	-1.89	0.899	-0.376	0.804	-0.206	-0.263	-0.169	-0.504	-0.138	-0.312	0.514
COc1ccc([Si](C)(C)[C@@H]2[C@@H](CCO)O[C@]3(C(=O)N(Cc4ccc(N(C=O)c5ccccc5)cc4)c4ccccc43)[C@H]2C)cc1	0.724	0.116	0.605	-1.38 (inactive)	0.224	-0.157	-0.049	0.218	-0.013	1.1	0.121	-4.67	0.0196	1.32	0.973	-0.0203	0.385	0.286	0.419	1.62
C=CC[C@@]1(C(=O)NCCN2CCOCC2)N=C(c2ccc(OCCCO)cc2)O[C@@H]1c1ccccc1N=[N+]=[N-]	0.241	1.09	1.03	-0.656 (inactive)	0.0038	-0.142	0.539	0.255	-0.0358	1.72	0.446	-1.23	0.187	1.26	0.581	-0.1	-0.215	-0.0119	1.76	0.841
